# A selection: hits, their analogues and other compounds. The true share with any hit is near 21%.
# Cycloheximide cs = Cycloheximide Counterscreen for Small Molecule Inhibitors of Shiga Toxin; AID 2314, 2010; hit rate 12% among 300,000; max response, %; cell reporter, cycloheximide protein synthesis inhibition counterscreen; in the data active means max response mostly above about 13%, no sharp cut-off; inactive means mostly below about 14%; further: read at 38.3 µM for the half of the compounds with a filed dose; 0% is about no effect
# Pf growth 48h = Primary qHTS for delayed death inhibitors of the malarial parasite plastid, 48 hour incubation. P. falciparum luciferase growth in erythrocytes, 48 h. Potency, µM (doses to about 28.7 µM), without a hit: at the highest dose activity change, negative = inhibition, usual class: inhibitors. hit rate 5.9% among 310,000. AID 504832, 2011; further: potency means the concentration at half of the fitted maximal effect; on the % scale 0 is the no-effect control and ±100 the full control effect
#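 Growth was read as firefly luciferase luminescence after a 48 h, 37 C, 5% CO2 exposure of compounds to reporter-bearing P. falciparum cultures (0.1% parasitemia, 2% hematocrit final) in Albumax-supplemented RPMI 1640.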
# NS1 inh = qHTS Assay for Inhibitors of Influenza NS1 Protein Function | Potency, µM (doses to about 46.1 µM), for inactives: at the top dose activity, positive = more growth | hit rate 0.4% among 270,000 | AID 2326, 2010; calls by dose curve; further: potency means the concentration at half of the fitted maximal effect; actives are rising curves; nearly all actives have a fitted effect of over 50% in size
#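 OD600 was taken as the measure of yeast growth restored by compound in an NS1-expressing S. cerevisiae strain. Cells had been washed out of glucose medium and diluted 1:100 into galactose -URA medium, pH 6.0.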
# Pf growth 96h = Primary qHTS for delayed death inhibitors of the malarial parasite plastid, 96 hour incubation. P. falciparum luciferase reporter growth, 96 h. Potency, µM (doses to about 28.7 µM), for the others: at the highest dose activity change, negative = inhibition, most hits filed as inhibitors. hit rate 6.9% among 320,000. AID 504834, 2011; further: potency means the concentration at half of the fitted maximal effect; on the % scale 0 is the no-effect control and ±100 the full control effect
#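 Delayed-death screen, second-generation endpoint: infected erythrocytes, 2% hematocrit, 0.05% parasitemia final; 96 hours at 37 C, 5% CO2; luciferase detection reagent; luminescence decrease equals reduced growth.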
# Shiga inhibitor = A qHTS for Small Molecule Inhibitors of Shiga Toxin; Vero cells, Shiga toxin protein synthesis inhibition reporter; inhibition, % at 38.7 µM; hit rate 9.2% among 290,000; AID 2315, 2010; in the data active means inhibition mostly above about 28%, no sharp cut-off; inactive means mostly below about 43%; further: 0% is about no effect
# Active calls of the source: *; ? = inconclusive; · = not tested or not shown; [ ] = dose if it differs, or a comment. Unless noted, the call rests on the fitted dose curve; in most records, active means well fitted inhibition curve with a large enough effect; inconclusive means small, poorly fitted or top-dose-only effect, or another doubt; inactive means no such curve, though single readings can be large or run the other way.
SMILES,Cycloheximide cs,Pf growth 48h,NS1 inh,Pf growth 96h,Shiga inhibitor
Cn1c(=O)[nH]c(=O)c2c1nc(CN1CCN(c3ccc(F)cc3)CC1)n2CCCc1ccccc1,2,-15%,-10%,-8%,-3
CCOC(=O)C1CCCN(C(=O)c2ccc(Cl)c(S(=O)(=O)N3CCCCCC3)c2)C1 (centres undefined),5,?,·,?,-14
Cc1c([N+](=O)[O-])c([N+](=O)[O-])nn1CC(=O)N1CCOCC1,-6,-1%,·,?,19
O=C(c1ccc(CNS(=O)(=O)c2ccc(Br)cc2)cc1)N1CCCCC1,5,-26%,1%,?,-11
COC(=O)c1ccc2c(c1)C(C)(C)C(/C=C/c1ccc(O)cc1)=[N+]2C,-10,?,-17%,5.2µM*,-26
COc1cc(-c2nc3c[n+](CC(=O)c4ccccc4)ccc3n2C)cc(OC)c1OC,-1,7.4µM*,7%,-13%,8
Cc1cc(Cn2nnc3ccccc32)c(O)c(C(C)(C)C)c1,·,12µM*,·,?,·
O=C(CC1SC(=O)N(c2ccccc2)C1=O)Nc1cccc2ccccc12 (centres undefined),21*,0%,18%,20%,38
Cc1c(Cc2ccccc2)c(=O)oc2cc(OCc3ccc(C(=O)O)cc3)ccc12,-2,-6%,1%,3%,20
CCSc1ccc([C@@H]2[C@H]3C(=O)N(C)C(=O)[C@H]3[C@]3(C(=O)OC)CCCCN23)cc1OC,·,10µM*,·,?,·
CCc1ccc(/C=N/Nc2ncnc3nc[nH]c23)cc1,40*,-44%,0%,-7%,82*
O=C(O)c1cc(-c2ccc3c(c2)OCCO3)n[nH]1,-2,9%,0%,?,-13
COc1ccc(CCNC(=O)CN2C(=O)NC(Cc3c[nH]c4ccccc34)C2=O)cc1 (centres undefined),6,-16%,0%,12%,-5
CCCCN(CC)CCNC(=O)CN1C(=O)COc2ccc(S(=O)(=O)N3CCCC3)cc21,-1,15%,0%,?,-3
CC(C)Oc1ccc(C(=O)Nc2ccc([N+](=O)[O-])cc2)cc1,37*,29%[5.75 µM],·,5%,119*
C=COCCNC(=O)Nc1ccc(Cl)c(Cl)c1,31*,-82%,-41%,27%,54*
O=C(O)Cc1sc(Nc2ccccc2)nc1-c1ccc(Cl)cc1,42*,92%,·,112%,119*
COc1ccc(S(=O)(=O)N(C(C)=O)c2ccc(OC(C)=O)c3ccccc23)cc1[N+](=O)[O-],1,6.6µM*,11%,-3%,9
CC(C)(C)Nc1nc(Cl)nc(Nc2ccccc2)n1,56*,75%,-16%,88%,88*
O=C(CCC(=O)N1CCN(c2ccc(Cl)c(Cl)c2)CC1)c1ccccc1,-4,15%,-10%,?,20
CCC(C)Sc1ccc([C@H]2N[C@@](C)(C(=O)OC)[C@H]3C(=O)N(C)C(=O)[C@@H]23)cc1OC (some centres undefined),·,?,·,4%,·
COC(=O)c1ccc(CSc2nnc3c(n2)[nH]c2ccccc23)cc1,12,12%,4%,22%,10
CCCC(C)NS(=O)(=O)c1ccc(OC)c(C)c1 (centres undefined),-4,·,-57%,-10%,-30
CC(C)Cc1nc2oc3c(NCC(C)O)ncnc3c2c2c1CCCC2 (centres undefined),-2,?,6%,-19%,7
CCCOc1ccc(/C(O)=C2/C(=O)C(=O)N(CCCN3CCOCC3)C2c2ccncc2)cc1 (centres undefined),4,?,10µM*,?,-15
O=S(=O)(c1cccc(S(=O)(=O)N2CCN(c3ncccn3)CC2)c1)N1CCOCC1,-1,-24%,-2%,12µM*,-2
Cc1cccc(N(C(=O)CCC(=O)Nc2cc(C)on2)C(C(=O)NC2CCCC2)c2ccc(C)o2)c1 (centres undefined),26*,?,0%,12%,28*
Cc1ccc(-c2nc3cc(Cl)ccc3o2)cc1,46*,299%,7%,·,123*
COCc1cc(C)nc2sc(C(=O)NCCO)c(-n3cccc3)c12,10,-1%,·,?,21
N#Cc1nc(COc2ccc(Cl)cc2)oc1N1CCCCCC1,9,?,-11%,·,14
